Our source for the growth values is PubChem BioAssay (NCI).

The panel holds about 83,000 compounds, 20% with a hit somewhere; the sample as a whole holds those more often.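 Step 1: grow cells in 96-well plates. Step 2: add test compound at a single concentration. Step 3: incubate 48 h. Step 4: record percent growth.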 Unmarked numbers belong to inactive results. The source made the active and inactive calls. How the source made its calls: active means growth percent below 10; inactive means the rest.

Holding throughout (experiment): NCI-60 one-dose screen, 48 h (100 = growth as untreated, 0 = no growth, -100 = all killed)
Common to all, as to settings: 10 µM unless noted

The test system of assay [1] is NCI-H23 lung.
Assay [2] relates to NCI-H226 lung.
Assay [3] relates to NCI-H322M lung.
Assay [4] relates to HOP-62 NSCLC.
Assay [5] deals with NCI-H460 lung.
Assay [6] concerns HOP-92 NSCLC.
The subject of assay [7] is NCI-H522 lung.
In assay [8] the test system is A549/ATCC NSCLC.
Assay [9] has as its system 786-0 renal.
Assay [10] has as its system DU-145 prostate.
Assay [11] has as its system K-562 leukemia.
For assay [12], the system named is MALME-3M melanoma.
In assay [13] the test system is MDA-MB-231 breast.
In assay [14] the test system is RXF 393 renal.
Assay [15] has as its system SF-268 CNS.
In assay [16] the test system is SF-295 CNS.
The test system of assay [17] is SF-539 CNS.
The test system of assay [18] is UACC-257 melanoma.
The test system of assay [19] is M14 melanoma.

Regarding `Cc1nc(Nc2ccccn2)sc1C(=O)/C=C/c1ccc(Br)cc1`, the growth in assay [1] is 88.3%; in [2] it was 85.6%; in assay [3], 80%; in [4] it was 63.4%; in [5], 92%; in assay [6] it was 96.3%. Moreover, the growth in assay [7] is 61.5%; in assay [8], 86.2%; in assay [9], 96.9%; in [10], 66.7%; in [11], 13.3%; in assay [12], 77.1%. For the same compound, the growth was 71.1% in [13]; 78.4% in [14]; 78.8% in assay [15]; 72.8% in assay [16]; 84.7% in assay [17]; 95.7% in assay [18]. For the same compound, the growth in assay [19] was 80.7%.

Turning to `COC(=O)CCCNC(=O)C(=O)c1c(O)c(O)c(C(C)C)c2cc(C)c(-c3c(C)cc4c(C(C)C)c(O)c(O)c(C(=O)C(=O)NCCCC(=O)OC)c4c3O)c(O)c12`, the growth was 11.8% in assay [1]; -17.2% (active) in assay [2]; 29.6% in [3]; 13% in [4]; 0.963% (active) in assay [5]; -0.407% (active) in [6]. In addition, the growth was -38.9% (active) in assay [7]; -6.82% (active) in assay [8]; 4.56% (active) in assay [9]; -0.703% (active) in assay [10]; 6.26% (active) in assay [11]; 19.7% in assay [12]. The growth was -16.3% (active) in [13]; -6.97% (active) in assay [14]; 8.13% (active) in assay [15]; -7.03% (active) in assay [16]; -1.93% (active) in [17]; -21.5% (active) in assay [18]. Also, the growth in assay [19] is -20.7% (active).

Take `CCn1c(Sc2nnc(Nc3ccccc3)s2)nc2c1c(=O)n(C)c(=O)n2C`: the growth is 88.2% in [1]; 102% in assay [2]; 91.4% in [3]; 93.5% in assay [4]; 106% in [5]; 61.5% in [6]. For the same compound, the growth is 114% in [7]; 99.9% in assay [8]; 93.2% in assay [9]; 113% in [10]; 114% in [11]; 94.9% in assay [12]. The growth is 97.8% in assay [13]; 91.4% in assay [14]; 103% in [15]; 91.9% in [16]; 96.2% in assay [17]; 97.4% in assay [18]. Besides, the growth in assay [19] is 104%.

As for `COC(=O)c1ccc(CSc2nnc(-c3ccncc3)o2)cc1`, the growth in assay [1] was 105%; in assay [2], 102%; in assay [3] it was 93.4%; in assay [4], 92.4%; in [5], 108%; in [6], 108%. Further, the growth is 86.3% in assay [7]; 99.9% in assay [8]; 100% in [9]; 114% in assay [10]; 93.9% in assay [11]; 103% in [12]. Further, the growth in assay [13] is 106%; in assay [14], 122%; in [15] it was 101%; in [16], 109%; in assay [17], 98.7%; in [18] it was 99%. For the same compound, the growth in assay [19] was 102%.

As for `COc1ccc(/C=C(\C#N)n2nnc3ccccc32)cc1`, the growth in assay [1] is 15.1%; in assay [2], 1.15% (active); in [3], 25.8%; in assay [4] it was 26.2%; in [5], 2.42% (active); in assay [6], 24.7%. For the same compound, the growth is 21.2% in [7]; 19.5% in assay [8]; 7.4% (active) in [9]; -5.07% (active) in assay [10]; 15% in assay [11]; 44.1% in assay [12]. In addition, the growth in assay [13] was -14.5% (active); in [14], -39.3% (active); in assay [15] it was 21.3%; in assay [16], -3.98% (active); in assay [17], -46.4% (active); in assay [18], 77.5%. The growth in assay [19] was -11% (active).

Take `CCCc1nc2ccccn2c1Nc1ccc(C(=O)NO)cc1`: the growth is 61.4% in assay [1]; 92.6% in assay [2]; 97.4% in [3]; 90.4% in assay [4]; 85.9% in [5]; 103% in assay [6]. Besides, the growth in assay [7] was 64.9%; in assay [8], 97.1%; in assay [9], 95.5%; in [10], 88.3%; in assay [11] it was 89.5%; in assay [12], 86.7%. The growth in assay [13] was 111%; in [14], 96%; in [15] it was 94.2%; in assay [16] it was 93.8%; in assay [17], 99.3%; in assay [18], 76.1%. The growth in [19] is 89.6%.

For `COc1cc(/C=C2\C=C(c3ccccc3)N(CCc3ccccc3)C2=O)cc(OC)c1OC`, the growth in [1] is 74.1%; in assay [2] it was 67.6%; in assay [3], 70.1%; in [4] it was 61.6%; in [5], 76.1%; in assay [6] it was 41.3%. Further, the growth is 65.7% in assay [7]; 70.4% in assay [8]; 11.7% in assay [9]; 73.8% in [10]; 94.2% in assay [11]; 50.1% in assay [12]. Further, the growth in [13] is 5.9% (active); in assay [14] it was 72.3%; in [15] it was 44.7%; in [16], 53.3%; in assay [17] it was -17.2% (active); in [18], 88.2%. For the same compound, in assay [19], the growth was 73.6%.

`CN1C[C@@H](c2ccc(Cl)cc2)[C@]2(NC(=S)N(c3ccccc3)C2=O)[C@@]12C(=O)NC1C=CC(Br)=C[C@H]12` (some centres not stated): the growth in assay [1] was 76.1%; in assay [2], 66%; in assay [3], 77.4%; in assay [4], 79.5%; in assay [5], 65.5%; in assay [6], 19.7%. Besides, the growth was 49.3% in assay [7]; 56.9% in assay [8]; 54.3% in assay [9]; 85% in [10]; 34.8% in [11]; 108% in assay [12]. Besides, the growth in assay [13] was 60.8%; in assay [14], 68.4%; in assay [15], 58.1%; in assay [16] it was 80.6%; in assay [17] it was 84.8%; in assay [18] it was 71.4%. Moreover, the growth in assay [19] was 39.4%.
